DUSP3 inh: VHR1 (DUSP3) phosphatase inhibition; P51452; recombinant VHR phosphatase, colorimetric substrate read-out; inhibition, % at 20 µM; hit rate 0.7% among 50,000; AID 1992; in the data active = inhibition above about 60%
Target sequence (P51452 whole entry, looked up): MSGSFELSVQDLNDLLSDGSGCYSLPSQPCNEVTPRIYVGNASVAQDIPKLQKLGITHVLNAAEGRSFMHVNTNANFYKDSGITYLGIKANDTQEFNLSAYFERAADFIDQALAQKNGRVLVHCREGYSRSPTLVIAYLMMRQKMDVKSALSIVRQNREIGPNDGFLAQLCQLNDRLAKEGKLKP
An asterisk follows results filed as active. This excerpt belongs to a sample that is enriched for hits.

SMILES | DUSP3 inh
O=S(=O)(Cc1ccccc1)CC(O)COc1ccccc1 (stereo not given) | -6
COc1ccc(OCC(=O)Nc2sc3c(c2C(N)=O)CCCC3)cc1 | -20
CCOC(=O)C1=NNC(C(=O)c2ccccc2)C1c1ccc(Br)cc1 (stereo not given) | 0
O=C(O)c1cccc2c1NC(c1ccc([N+](=O)[O-])cc1)C1CC=CC21 (stereo not given) | 49
O=C1NC(=S)N(c2cccc(Br)c2)C(=O)/C1=C/C=C/c1ccccc1 | 69*
O=C1/C(=C/C=C/c2ccccc2)SC(=S)N1CCS(=O)(=O)O | 85*
Cc1ccccc1OC(=O)COc1ccc(Cl)cc1Cl | 116*
COc1ccc2c(c1)cc(C(=O)NN)n2C | -6
O=C(c1ccccc1)c1ccccc1C(=O)N1CCCCC1 | -14
COC(=O)C1=C(C)NC(=O)CC1c1ccc(Cl)c(Cl)c1 (stereo not given) | -26
COC(=O)c1ccc(COc2cc3oc(=O)cc(-c4ccccc4)c3cc2Cl)cc1 | 98*
C=CCc1ccc(OCC(O)CN2CC(C)OC(C)C2)c(OC)c1 (stereo not given) | -24
O=C1NC(=S)N(c2cccc(Cl)c2)C(=O)/C1=C/c1ccc(Cl)cc1 | 17
CCOC(=O)c1sc(N/N=C/c2ccccc2O)nc1C | -7
N#CC(C#N)=Cc1cn(CC(=O)Nc2ccccc2)c2ccccc12 | 45
Nc1nc2c(s1)-c1ccccc1CC2 | 47
Cc1ccc(NC(=O)CC2CCCCC2)cc1 | 6
COc1ccc(-c2c(C#N)c(N)n3c(nc4ccccc43)c2C#N)cc1OC | 69*
COc1ccccc1OCCOc1cccc(/C=N/n2cnnc2)c1 | -8
O=C1NCC(c2ccccc2)C1C(=O)N/N=C\c1cc([N+](=O)[O-])cc(Br)c1O (stereo not given) | -11
CC(C)(C)C1(O)CC(C(F)(F)F)=NN1C(=O)c1ccc([N+](=O)[O-])cc1 (stereo not given) | -10
N#Cc1c(-c2ccc(F)cc2)c(C#N)c2nc3ccccc3n2c1N | -13
O=C(O)c1ccc(C(=O)O)c(C(=O)NCCc2ccccc2)c1 | -11
COC(=O)c1sc(NC(=O)COc2ccc3ccccc3c2)c(C(N)=O)c1C | 97*
COc1cc(C2CC(=O)Nc3c2ccc2ccccc32)cc(OC)c1OC(C)=O (stereo not given) | 2
SMILES | DUSP3 inh
CC(C)C1=NN2C(=N)/C(=C/c3ccc(-c4ccc([N+](=O)[O-])cc4)o3)C(=O)N=C2S1 | -4
Nc1ccccc1C(=O)N=Nc1c(O)[nH]c2ccccc12 | -5
O=C1CC(c2ccccc2)CC2=C1C(c1ccco1)Nc1ccccc1N2 (stereo not given) | 7
O=C(NC(Cc1ccccc1)C(=O)Nc1ccccc1)OCc1ccccc1 (stereo not given) | 4
CCOC(=O)C1=NNC(C(=O)c2ccc(OC)cc2)C1c1ccccc1Cl (stereo not given) | 105*
COc1ccc(-n2cnc3cc(NC(C)=O)ccc32)cc1 | 97*
O=C(O)c1cccc(-c2ccc(/C=N/Nc3ccc([N+](=O)[O-])cn3)o2)c1 | 90*
COc1cc(NC(=O)c2ccccc2[N+](=O)[O-])cc(OC)c1 | 1
Cc1ccc2c(Cl)c(-c3nnc(-c4ccc(Cl)cc4)o3)sc2c1 | 5
O=C1NC(=S)N(c2cccc(Cl)c2)C(=O)/C1=C\c1ccc(N2CCCC2)cc1 | 53
C=CCN1C(=O)NC(=O)C(=Cc2cccn2C)C1=O | -6
Cc1ccc(N2C(=O)C3C(C2=O)C2(C)C(=O)C3(C)C(c3ccccc3)=C2c2ccccc2)cc1C (stereo not given) | -16
Cc1cc(C)c(NC(=O)C(c2ccccc2)c2ccccc2)c(C)c1 | -15
COc1cccc(OCCOc2ccc(/C=N/n3cnnc3)cc2)c1 | 110*
N#Cc1c(-c2cccc(Br)c2)c(C#N)c2nc3ccccc3n2c1N | -39
COc1cc(/C=C2/C(=O)NN(c3ccc(C)cc3)C2=O)cc(Br)c1O | -29
Cc1noc([N+](=O)[O-])c1C=Cc1c(C)nn(-c2ccccc2)c1C | -2
O=C(Nc1ccc(Br)cc1)C1C(c2ccccc2)=C1c1ccccc1 | -11
CC1CCC(CC(=O)OCc2ccccc2)C1(C)C (stereo not given) | -1
O=C(c1cccc(C(=O)N2CCN(c3cccc(Cl)c3)CC2)c1)N1CCN(c2cccc(Cl)c2)CC1 | 2
COc1ccc(Cl)cc1C(=O)Nc1cccc(-c2nc3ncccc3o2)c1C | 29
COC(=O)c1ccc(COc2cc3oc(=O)c4c(c3cc2Cl)CCC4)cc1 | 1
O=C(Nc1ccccc1Cl)c1ccco1 | -36
CCN(CC)C(=O)c1sc(NC(=O)COc2ccc3ccccc3c2)c(C(=O)OC(C)C)c1C | 1
O=C1CC(c2ccccc2)CC2=C1C(c1ccc(F)c(Br)c1)Nc1ccccc1N2 (stereo not given) | -6
SMILES | DUSP3 inh
Cc1ccnc(NC(=O)COc2ccc(Cl)c(C)c2)c1 | -6
COC(=O)c1ccccc1-c1ccc(/C=C2/SC(=S)N(c3ccccc3)C2=O)o1 | -6
COc1ccc(NC(=O)/C=C/c2ccc(OC)c(OC)c2)c(OC)c1 | -33
O=C(Nc1ccc([N+](=O)[O-])cc1)C1C2C3CCC(C3)C12 (stereo not given) | 84*
CCC1CCc2c(sc(N)c2C#N)C1 (stereo not given) | -16
COc1cc(C2CC(=O)Nc3c2cc(Br)c2ccccc32)cc(OC)c1OC (stereo not given) | 4
CCOC(=O)C1=NNC(C(=O)c2ccccc2)C1c1ccccc1 (stereo not given) | 0
COc1ccc(CCNC(=O)c2ccc(C)c([N+](=O)[O-])c2)cc1OC | -13
C=CCOc1ccc(Cl)cc1/C=C1/C(=O)NN(c2ccccc2)C1=O | 3
COc1ccccc1N1C(=O)C(=Cc2cccn2C)C(=O)NC1=S | 77*
O=C(NC(Nc1ccc(I)cc1)C(=O)c1ccccc1)c1ccco1 (stereo not given) | -8
O=C(COc1ccc(Cl)cc1)Nc1ccccc1C(F)(F)F | -2
COc1ccc(C2C3C(=O)N(c4ccc(Br)cc4)C(=O)C3N3CCCN23)cc1 (stereo not given) | 2
CCOC(=O)c1nc(NC(=O)/C=C/c2ccco2)sc1C | 1
O=C1c2ccc(Oc3ccc([N+](=O)[O-])cc3)cc2C(=O)N1c1cccc(-c2nc3ccccc3o2)c1 | -10
O=C(NCC1CCCO1)c1cnn2c1NC(c1ccco1)CC2C(F)(F)F (stereo not given) | -25
COc1ccc(C2/C(=C(\O)c3ccccc3)C(=O)C(=O)N2CCCCCC(=O)O)cc1 (stereo not given) | -15
CCOC(=O)C1=NNC(C(=O)c2ccc(Cl)cc2)C1c1ccc(OC)cc1 (stereo not given) | 115*
C(=N\n1cnnc1)/c1cccc(OCCOc2ccc(C3CCCCC3)cc2)c1 | 104*
O=C1NN(c2ccccc2)C(=O)/C1=C/c1ccc(-c2ccc(F)cc2)o1 | -15
O=C1C=C(NCCc2c[nH]c3ccccc23)CC(c2ccccc2)C1 (stereo not given) | 29
